Laboratory results published in PubChem BioAssay.

Assay: E. coli acrAB mutant growth effects, primary screen, E. coli filamentation inducers, strain DRC39, OD650, 24 h (AID 1178);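 also: growth measured as culture turbidity by optical density at 650 nm; test concentration not given here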
Conditions: higher = more signal, called active from +8 up or from −8 down

z-score, inactive:
COc1ccc([Si](C)(C)[C@@H]2[C@@H](CC(=O)N3CCC[C@H]3CO)O[C@]3(C(=O)N(C)c4c(Br)cc(C)cc43)[C@H]2C)cc1 0.233
COC(=O)[C@@]1(Cc2ccc(F)cc2)[C@H]2c3cc(C(=O)N4CCCC4)n(Cc4cccc5ccccc45)c3C[C@H]2CN1C(=O)c1ccccc1 -1.11
C=CC(COC(C)=O)NS(=O)(=O)c1ccc(Br)cc1 (configuration not stated) -0.909
CC(C)(C)OC(=O)CC[C@@]1(C(=O)O)N=C(c2ccc(OCCCO)cc2)O[C@@H]1c1ccccc1N=[N+]=[N-] 0.428
CCOC(=O)C1=CCC(c2ccc(C#N)cc2)N(S(=O)(=O)c2ccc(C)cc2)C1 (configuration not stated) -0.445
O=C1OCCC=C[C@H]2OC34C=CCN(Cc5ccccc5)C(=O)[C@H]3N(CCCO)C(=O)[C@@H]4C12 (some centres not stated) -0.638
O=C1OCC=C[C@H]2OC34C=CCN(c5ccc(Cl)cc5)C(=O)[C@H]3N(CCCCCCO)C(=O)[C@@H]4[C@@H]12 (some centres not stated) 0.571
COC(=O)C(CC#Cc1ccc2c(c1)[C@]1(C(=O)N2)[C@H](c2ccc(OCCO)cc2)N2[C@H](c3ccccc3)[C@H](c3ccccc3)OC(=O)[C@H]2[C@@H]1C(=O)NC[C@H](O)c1ccccc1)C(=O)OC 0.602
CCOC(=O)C1=CC[C@@H](c2ccccc2Cl)N(S(=O)(=O)c2ccc(C)cc2)C1 -0.203
O=C1O[C@H](c2ccccc2)[C@H](c2ccccc2)N2[C@H]1[C@@H](C(=O)O)[C@]1(C(=O)Nc3ccc(C#CC4=CCCCC4)cc31)[C@H]2c1ccc(OCCO)cc1 0.668
N#Cc1ccc(NN2C(C(O)c3ccc([N+](=O)[O-])cc3)C=CC3C(=O)N(c4ccccc4)C(=O)C32)cc1 (configuration not stated) -0.685
C=C(CCCC)/C(=C/C[C@H](OC(C)=O)c1ccc(CO)o1)c1cnc2ccccc2c1 0.18
O=C1OCCC=C[C@H]2OC34C=CCN(Cc5ccccc5)C(=O)[C@H]3N(CCCCCCO)C(=O)[C@@H]4C12 (some centres not stated) 0.759
C[C@]1(C(=O)NCc2ccccc2)c2ccccc2C(=O)N(Cc2ccc(OC(F)(F)F)cc2)[C@H]1c1ccc(CO)cc1 1
CC(C)NC(=O)[C@@]1(Cc2ccccc2I)c2ccccc2C(=O)N(Cc2ccccc2)[C@H]1c1ccc(CO)cc1 -0.24
O=C1N(CCS(=O)(=O)c2ccccc2)c2ccccc2C[C@@]12COC(c1ccc(OCCCO)cc1)=N2 -0.0526
CC1CC/C=C\[C@H]2OC34C=CCN(Cc5ccccc5)C(=O)[C@H]3N(CCCCCO)C(=O)[C@@H]4C2C(=O)O1 (some centres not stated) 0.443
